Bioassay records (PubChem)
A selection: hits, their analogues and other compounds. The true share with any hit is near 2.9%.
A549 tox = counter-screen for Nrf2 inhibitors: cytotoxicity in A549 cells. A549 ARE-Fluc cells, CellTiter-Fluor viability, 18-24 h. 390,000 tested, 0.16% active. Potency, µM (series often up to 46 µM), inactives show at the top dose activity change, negative = cytotoxicity, hits mostly inhibitors; also: % is scaled to controls: 0 for no effect and ±100 for the full control effect
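A549 ARE-Fluc cells in 5% FBS OPTI-MEM, 5000 cells/well, rested 2 h then exposed to compounds in concentration-response for 18-24 h at 37 °C. Viability by CellTiter-Fluor fluorescence (Ex 405/Em 525) after 30 min; luciferase luminescence (BugLite, 15 min, RT) read afterwards.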
Nrf2 inh = blocks Nrf2 signaling | AID 504444 | Potency, µM (highest dose often 46 µM), for the others: at the top dose activity change, negative = inhibition, hits mostly inhibitors | A549 ARE-Fluc reporter, luciferase luminescence, 18-24 h | 360,000 tested, 2.1% active; also: % is scaled to controls: 0 for no effect and ±100 for the full control effect; nearly all actives have a fitted effect of over 60% in size
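Nrf2 activity is the BugLite luminescence, read 15 min after reagent at room temperature, following CellTiter-Fluor cytotoxicity readout (30 min, 37C). Compound titrations were applied for 18-24 h to 5000 A549 ARE_Fluc cells/well in 5% FBS OPTI-MEM.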
Nrf2 activator = activators of Nrf2 (ARE) signaling; Potency, µM (doses to about 46.1 µM), for inactives: at the highest dose activation, hits mostly activators; AID 624171; AREc32 ARE-luciferase reporter (MCF7-derived line), luminescence, 24 h; 410,000 tested, 0.31% active; also: % of control where 0% means no effect; nearly all actives have a fitted effect of over 65% in size
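Nrf2 activation is followed as ARE-luciferase induction in the AREc32 line after one day of compound treatment; luminescence is read with Steady-Glo.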
ATXN2 expr inh = inhibitors of ATXN2 expression; Potency, µM (highest dose often 57 µM), for inactives: top-dose activity change, negative = inhibition, actives largely listed as inhibitors; AID 1745845; 360,000 tested, 0.72% active; HEK-293 ATXN2-luciferase reporter, luminescence, 24 h; also: % is scaled to controls: 0 for no effect and ±100 for the full control effect; nearly all actives have a fitted effect of over 55% in size
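ATXN2-luciferase reporter cells (luciferase flanked by upstream and downstream ATXN2 gene portions) were treated 24 h at 37 °C with compounds at up to 57 uM. SteadyGlo luminescence gave expression; GF-AFC fluorescence gave viability.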
S2 tox = cell viability loss in ATXN counter-screen. S2 cells (HEK-293 line with an ATXN2-luciferase reporter) viability, CellTiter-Fluor protease fluorescence, 24 h. Potency, µM (highest dose often 56.7 µM), usual class: cytotoxic. 400,000 tested, 0.49% active. AID 651635; also: nearly all actives have a fitted effect of over 40% in size
Active calls of the source: *; i = inactive; ? = inconclusive; / = no result shown; [ ] = dose if it differs, or a comment. Calls follow the shape of the dose curve; as a rule, active = well fitted curve in the direction sought with a large enough effect; inconclusive = small, poorly fitted or top-dose-only effect, or another doubt; inactive = no such curve, though single readings can be large; an effect the other way counts as inactive or inconclusive. Potency is read from the fitted curve at half-maximal effect.

SMILES	A549 tox	Nrf2 inh	Nrf2 activator	ATXN2 expr inh	S2 tox
CCN(CC)CCOC(=O)/C=C/c1ccccc1	10.8%	4.3%	4.8%	/	i
Cc1c(NS(=O)(=O)c2ccc3c(c2)OCCO3)cccc1-c1nc2cccnc2s1	-11.3%	20.6µM*	0.0%	-16.2%	i
CC1CN(C(=O)COC(=O)c2cc([N+](=O)[O-])ccc2Cl)CC(C)O1 (stereo unspecified)	-2.4%	10.7%	15.3%	3.3%	i
CN(C)c1nc(=NCc2ccco2)ss1	-0.3%	-0.8%	20.1%	/	0.1µM*
COCCNc1nc(Oc2ccc(NC(C)=O)cc2)c2sc(-c3ccccc3)cc2n1	/	/	-1.0%[9.22 µM]	?	?
Cc1cccc(N2CCN(C(=O)C3CCN(c4ncnc5c4nc4n5CCCCC4)CC3)CC2)c1C	?	20.6µM*	-0.4%	/	?
Cc1ccc(-n2nc3c(=O)n(C(C)C(=O)NCCC4=CCCCC4)nc(C)c3c2C)cc1 (stereo unspecified)	-16.2%	20.6µM*	0.6%	/	i
CC1=C(C(=O)OC2CCCC2)C(c2c(Cl)cccc2Cl)CC(=O)N1 (stereo unspecified)	-2.3%	?	-1.2%	-21.2%	i
Cc1ccc(SCc2ccc(C(=O)Nc3cc([N+](=O)[O-])ccc3C)cc2)cc1	-8.9%	14.6µM*	-0.3%	-20.8%	i
COc1ccc(Cl)cc1C(=O)Nc1ccccc1N1CCN(C(=O)C(C)C)CC1	?	?	8.1%	22.4µM*	?
CCC(=O)C1=C(c2ccc(OC)c(OC)c2)N(C(=O)CC)n2c(nnc2-c2ccc(C)cc2)S1	-13.0%	/	-0.5%	/	/
COc1ccc(CCNC(=O)C(=O)NCc2ccc(Cl)cc2)cc1OC	1.4%	-2.8%	-0.4%	-17.2%	/
COc1ccc(CC(=O)OCC(=O)Nc2ccc3c(c2)OCCO3)cc1OC	-10.8%	-2.4%	0.3%	0.4%	?
CCOC(=O)c1ccc(N2C(=O)c3[nH]nc(-c4ccc(C)cc4)c3C2c2ccc(O)c(OCC)c2)cc1 (stereo unspecified)	-10.3%	20.6µM*	13.1%	?	?
O=C1CCCC2=C1C(c1cccs1)n1nc(SCc3ccccc3F)nc1N2 (stereo unspecified)	-27.0%	18.4µM*	0.1%	-2.3%	i
COc1ccc(C(=O)COC(=O)C2CC3CCCC(C2)C3=O)cc1Br (stereo unspecified)	0.6%	19.5%	-0.8%	3.4%	i
O=C(Cn1ncc(Cl)c(Cl)c1=O)NC(=O)NC1CCCCC1	-4.8%	7.2%	?	?	29.9µM*
CCN(CC)S(=O)(=O)c1ccc(OC)c(NC(=O)c2ccc(N3CCCC3=O)cc2)c1	-6.9%	-0.6%	-0.3%	-1.9%	i
COc1ccccc1N(CC(=O)N/N=C/c1c(O)ccc2ccccc12)S(C)(=O)=O	1.7%	-18.7%	-0.7%	8.91µM*	i
CSc1nc(N)nc(SCCS(=O)(=O)c2ccc(Cl)cc2)c1C#N	-1.0%[1.84 µM]	?	12.6µM*	?	?
COc1ccc(Cc2noc(CN3CCN(Cc4cccc(Cl)c4)CC3)n2)cc1OC	1.1%	?	0.3%[9.22 µM]	-15.7%	i
COCCOC(=O)c1c(C)n(C)c2ccc(OC(=O)c3c(OC)cccc3OC)cc12	1.5%	-4.6%	-0.2%	/	i
O=S(=O)(Nc1nc2ccccc2nc1Nc1cccc(S(=O)(=O)N2CCCCC2)c1)c1ccccc1	?	11.6µM*	0.4%	?	?
Cc1csc(N/N=C/c2ccccn2)n1	?	?	4.2%	14.1µM*	/
COc1ccc(C2(c3ccc(OC)cc3)NC(=O)N(CC(=O)N(C)c3ccccc3)C2=O)cc1	-2.5%	-4.9%	0.6%	-6.6%	i
SMILES	A549 tox	Nrf2 inh	Nrf2 activator	ATXN2 expr inh	S2 tox
Cc1c(OC(C)C(=O)NCc2ccncc2)ccc2c3c(c(=O)oc12)CCCC3 (stereo unspecified)	-1.4%	23.1µM*	0.2%	?	i
CCC(C)NC(=S)Nc1ccc(C(=O)OC)cc1 (stereo unspecified)	-18.6%	18.4µM*	-0.4%	-9.1%[11.3 µM]	i
COc1ccc(CNC(=O)c2c(O)nc3c(C)cccn3c2=O)cc1	4.6%	15.4%	-0.3%	2.2%	i
CNc1cnn(-c2ccccc2)c(=O)c1Cl	-0.7%	23.6%	2.3%	-1.0%	i
CC(=O)c1ccc(OCCNS(=O)(=O)c2ccc(-n3cnnn3)c(C)c2)cc1	-7.6%	5.8µM*	-0.1%	-5.5%	i
O=C1C(=Cc2cccs2)Oc2ccccc21	0.5%	-13.4%	11.2µM*	0.0%	i
CC1=C(C(=O)Nc2ccc(F)cc2)C(c2ccc(C)o2)C2=C(CC(C)(C)CC2=O)N1 (stereo unspecified)	-11.9%	4.2%	3.0%	5.0%	i
CCc1ccc(-n2c(SCC(=O)N3CCC(C(=O)O)CC3)nnc2-c2ccncc2)cc1	2.5%	1.2%	0.2%	-12.8%	i
O=S(=O)(c1ccc(Br)s1)N1CCN(c2ccnc3cc(Cl)ccc23)CC1	-5.6%	20.6µM*	0.8%	-24.7%	i
COc1ccccc1N1CCN(c2ncnc3c2nc2n3CCCC2)CC1	-15.6%	20.6µM*	0.3%	?	?
CC(NC(=O)Cn1ncc(Cl)c(Cl)c1=O)C12CC3CC(CC(C3)C1)C2 (stereo unspecified)	0.3%	0.9%	?	?	17.8µM*
Cc1nc(N2CCCC2)c2c(C(=O)Nc3cccc(C)c3C)c(C)oc2n1	13.0%	?	-1.0%	/	/
Clc1cc2cccnc2c2ccccc12	-1.5%	-24.4%	-0.2%	7.1%	i
CCCCN(C(=O)CSCc1c(C)noc1C)c1c(N)n(CCCC)c(=O)[nH]c1=O	-4.2%	10.2%	-0.3%	0.7%	i
CNCc1cc(Br)c(OCC(=O)Nc2ccccc2OC)c(OC)c1	-0.5%	0.0%	3.9%	-31.0%	?
C/C(=N/NC(=O)c1ccc2c(c1)OCO2)c1ccc(Br)s1	-2.2%	?	8.8%	/	?
Cc1ccc(C(=O)c2cccc(N)c2)cc1C	-0.4%	5.8µM*	-1.8%	/	i
CC1=C(C(=O)OC(C)C)C(c2cccc([N+](=O)[O-])c2)C(C(=O)OC2CN(C(c3ccccc3)c3ccccc3)C2)=C(N)N1 (stereo unspecified)	/	/	/	31.6µM*	35.5µM*
CC(=O)N1CCc2cc(S(=O)(=O)CCC(=O)N3CCN(c4cc(C)ccc4C)CC3)ccc21	0.1%	14.6µM*	-0.1%	3.5%	i
Cc1ccc(S(=O)(=O)NCCC2=CCCCC2)cc1C(N)=O	-4.9%	10.3µM*	-0.8%	-20.8%	i
COc1ccc2nc(C)cc(SCC(=O)N/N=C/c3ccc(O)c(O)c3)c2c1	0.7%	7.1%	10.2%	22.9%	i
